Assay outcomes as filed in PubChem BioAssay.
The list is not random: actives were taken first. Their share in the collection is about 1.2%.
BJeLR viability = MLPCN primary cell-based screen for lethality selective to Ras in HRASV12 cells; actives 0.17% (n = 300,000); inhibition, % (test concentration not listed); AID 1554, 2009; BJeLR (HRASV12) viability, CellTiter-Glo ATP luminescence, 48 h; in the data active = inhibition above about 50%
RN4220 kill = growth inhibition of S. aureus RN4220, primary screen, OD600; actives 0.33% (n = 330,000); inhibition, % (test concentration not listed); 16 h; AID 1259311, 2017; in the data active = inhibition above about 85%
ugtP null kill = growth inhibition of ugtP-null S. aureus, primary screen, RN4220 ugtP deletion, OD600 | 16 h | growth inhibition, % (test concentration not listed) | actives 0.54% (n = 330,000) | AID 1259309, 2017; in the data active = growth inhibition above about 68%
SSB-PriA inh = inhibitors of Klebsiella pneumoniae PriA binding to SSB C-terminal tail, primary screen, biochemical, AlphaScreen. inhibition, % at 33 µM. AID 1272365, 2023. AlphaScreen SSBct-PriA binding, biotinylated peptide. actives 0.6% (n = 430,000). PriA–SSB C-terminal tail interaction (Klebsiella pneumoniae); in the data active = inhibition mostly above about 37%, no sharp cut-off; inactive = mostly below about 20%
MazF activator = activators of E. coli MazEF toxin-antitoxin RNase, primary screen, biochemical, fluorescence, uHTS; Endoribonuclease toxin MazF (Escherichia coli (strain K12)), P0AE70; FAM/BHQ RNA-DNA oligo cleavage fluorescence, 5 h; activation, % at 20 µM; actives 0.32% (n = 350,000); AID 504720, 2011; in the data active = activation above about 50%
Target sequence (P0AE70 whole entry, looked up): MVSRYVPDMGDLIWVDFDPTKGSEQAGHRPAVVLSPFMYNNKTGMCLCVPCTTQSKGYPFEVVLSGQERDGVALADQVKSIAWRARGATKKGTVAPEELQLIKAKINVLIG
Of the large screens only hits and unclear results are named; the others gave an inactive call.

CCN(Cc1ccccc1)S(=O)(=O)c1ccc(C(=O)N(CCCN(C)C)c2nc3cc(C)cc(C)c3s2)cc1	SSB-PriA inh 43
Nc1nc(CCl)nc(Nc2cccc3ccccc23)n1	BJeLR viability 125.4
O=C(c1ccc(F)cc1Cl)N1CCC(Cn2cccn2)CC1	SSB-PriA inh 37 (no result: BJeLR viability, RN4220 kill, ugtP null kill, MazF activator)
COc1ccccc1-c1nc(C#N)c(N2CCN(Cc3ccccc3)CC2)o1	SSB-PriA inh 41
Nc1nc(Cl)cc(N2CCC(c3cc(-c4ccc(Cl)cc4)n[nH]3)CC2)n1	ugtP null kill 94
CC(C)COC(=O)n1c(SCC(N)=O)nc2ccccc21	none
C=C(C)C(O)COc1c2occc2c(OC)c2ccc(=O)oc12 (stereo unspecified)	none (no result: BJeLR viability)
CCc1ccc(C(C)=NNC(=O)CNC(=O)/C=C/c2ccccc2OC)cc1	none (no result: BJeLR viability, MazF activator)
CCN(C(=O)COC(=O)/C=C/c1ccccc1Cl)c1c(N)n(Cc2ccccc2)c(=O)[nH]c1=O	none (no result: BJeLR viability)
COc1cc2cnc(-c3ccccc3)c(-c3cccc(C(F)(F)F)c3)c2cc1OC	SSB-PriA inh 45 (no result: BJeLR viability, RN4220 kill, ugtP null kill)
O=C(NN=Cc1ccccc1O)/C(=C/c1ccccc1)CCO	none (no result: BJeLR viability, MazF activator)
COc1ccc(CCNc2nccn(-c3cccc(Cl)c3C)c2=O)cc1OC	SSB-PriA inh 32 (no result: BJeLR viability, RN4220 kill, ugtP null kill, MazF activator)
COc1ccc(CC(=O)Nc2c(C(=O)Nc3ccc(F)c(Cl)c3)oc3ccccc23)cc1OC	none (no result: BJeLR viability, RN4220 kill, ugtP null kill, MazF activator)
CN(C)c1ccc(-c2nc3ccccc3n2CCOc2ccccc2)cc1	SSB-PriA inh 29 (no result: BJeLR viability, RN4220 kill, ugtP null kill, MazF activator)
Nc1ccccc1-c1ccccc1N	none
O=[N+]([O-])c1ccccc1S(=O)(=O)NCC(c1cccc2ccccc12)N1CCOCC1 (stereo unspecified)	SSB-PriA inh 37 (no result: BJeLR viability, RN4220 kill, ugtP null kill, MazF activator)
COc1cc(C=NNc2cccc(C)c2)cc(Br)c1O	ugtP null kill 96 (no result: BJeLR viability, MazF activator)
CCCC1CC(C(=O)NC(C(C)O)C2OC(SC)C(O)C(O)C2O)N(C)C1 (stereo unspecified)	RN4220 kill 100, ugtP null kill 99 (no result: BJeLR viability, SSB-PriA inh, MazF activator)
CCOC(=O)C1=C2NC(=O)c3ccccc3N2C(=O)C1	MazF activator 132
Cc1cc(C)cc(NC(=O)CCCCCN2C(=O)[C@@H]3Cc4ccccc4CN3C2=O)c1	none
CCOC(=O)C1=C(N)N(c2ccccc2Oc2ccccc2)C(=O)C1	none
Nc1ccccc1N=Nc1ccccc1N	SSB-PriA inh 83
CCCCCCC(NC(=O)c1ccc(C)cc1)C(=O)O (stereo unspecified)	SSB-PriA inh 57 (no result: BJeLR viability)
O=C1/C(=C/c2cccc(Br)c2)SC(=S)N1CCC(=O)N(CCO)c1ccccc1	none
CC(Sc1ccccc1)C(=O)NN=Cc1cccnc1 (stereo unspecified)	none (no result: BJeLR viability, MazF activator)
CCCCCc1ccc(OCCOCCn2c[n+](C)c3ccccc32)c(CCCCC)c1	RN4220 kill 100, ugtP null kill 101
OCCC1CN(Cc2cccn2-c2ccccn2)CCN1C1CCCC1 (stereo unspecified)	none
O=C(OCc1nnc(-c2ccc([N+](=O)[O-])cc2)o1)C1CCN(C(=O)c2ccc(Cl)cc2)CC1	none (no result: BJeLR viability)
Cc1cccc(C(=O)NC(=S)NNC(=O)c2cccs2)c1	none
O=c1[nH]c(O)c(/C=C2\C=Nc3ccc(OCc4ccccc4)cc32)c(=O)[nH]1	MazF activator 847 (no result: RN4220 kill, ugtP null kill, SSB-PriA inh)
O=[N+]([O-])c1ccc(N2CCOCC2)c(S(=O)(=O)N2CCOCC2)c1	none
Nc1nc(Nc2cccc3ccccc23)nc(C2CCCC2=O)n1 (stereo unspecified)	none (no result: RN4220 kill, ugtP null kill, SSB-PriA inh, MazF activator)
COc1ccccc1C1CN(c2ccccc2)N=C1c1cccs1 (stereo unspecified)	none
CN=c1scc(-c2ccccc2F)n1N=Cc1ccc[nH]1	none (no result: BJeLR viability, MazF activator)
C=CCOc1ccc(C2C(C(=O)c3cccs3)=C(O)C(=O)N2c2nnc(C)s2)cc1 (stereo unspecified)	MazF activator 315
CCOC(=O)C1(C(=O)OCC)COC(=O)C1CN1Cc2cc3ccccc3nc2C1 (stereo unspecified)	none (no result: BJeLR viability, RN4220 kill, ugtP null kill, SSB-PriA inh)
COc1ccc(/C=C2\SC(=S)N(CCC(=O)NCCCn3ccnc3)C2=O)cc1	none
Cc1nn(-c2cc(C)c3ccccc3n2)c2c1C1C(C2)C1(C)C (stereo unspecified)	ugtP null kill 82.7
COc1cc(C)c(Cl)cc1S(=O)(=O)Nc1ccc(Nc2nc(C)cc(Nc3ccc(C)cc3)n2)cc1	none (no result: BJeLR viability, RN4220 kill, ugtP null kill, MazF activator)
CC(=O)c1ccccc1OCCOCCOCCOc1ccccc1C(C)=O	BJeLR viability 55
C=C(C)C1CC=C(C)C(=NNc2ccccc2[N+](=O)[O-])C1 (stereo unspecified)	SSB-PriA inh 41 (no result: BJeLR viability, MazF activator)
Cc1occc(=O)c1OC(=O)Nc1ccc(Cl)c(Cl)c1	RN4220 kill 99, ugtP null kill 99 (no result: BJeLR viability)
CN(C)c1nc(NCc2ccccc2)nc(NN=Cc2ccc(Cl)cc2Cl)n1	none (no result: BJeLR viability, MazF activator)
CC(C)Nc1nc(NC(C)C)nc(N(C)C(N)=O)n1	none
CN[C@H]1CCc2cc(OC)c(OC)c(OC)c2-c2ccc(N(C)CC(OC)OC)c(=O)cc21	BJeLR viability 53
COc1ccc(Cn2c(=O)[nH]c3cc(C(=O)NCc4ccc5c(c4)OCO5)ccc3c2=O)cc1	MazF activator 182.1
CCCCN(CC)S(=O)(=O)c1ccc(C(=O)N(CCCN(C)C)c2nc3cc(C)cc(C)c3s2)cc1	none
Oc1cccc(C=NNC(=S)NCCN2CCOCC2)c1O	SSB-PriA inh 58.2 (no result: BJeLR viability, RN4220 kill, ugtP null kill, MazF activator)
Oc1ccc(Cl)cc1C1=NNC(c2cccs2)C1 (stereo unspecified)	RN4220 kill 96, ugtP null kill 99
Cc1cc(C)cc(C(=O)NC(=S)Nc2ccc3c(c2)OCCO3)c1	ugtP null kill 93
COc1ccccc1/C=C1\SC(=S)N(CCC(=O)NCCCn2ccnc2)C1=O	BJeLR viability 78
CN(C)CCCN(C(=O)c1ccc2ccccc2c1)c1nc2cc3c(cc2s1)OCO3	none
Cn1cc(CO)cn1	none (no result: BJeLR viability, RN4220 kill, ugtP null kill, MazF activator)
Cc1cc(C(=O)NN=Cc2sc(N3CCOCC3)nc2-c2ccccc2)c(C)o1	RN4220 kill 94, ugtP null kill 95 (no result: BJeLR viability, MazF activator)
CC(=O)OC1C[C@@]2(C)C(CC(O)C3[C@@]4(C)CCC(O)C(C)C4CC[C@@]32C)C1=C(CCC=C(C)C)C(=O)O (stereo partly specified)	RN4220 kill 100, ugtP null kill 100 (no result: BJeLR viability, SSB-PriA inh, MazF activator)
